Results on 6 molecules are retold here after PubChem BioAssay.

Structures are written as SMILES. Active and inactive are the calls of the source.

Test [1] has as its system Human papillomavirus type 1a protein E7 (residues 44-93). The experiment in a line: small molecules binding HPV E7 44-93 – biochemical, small-molecule microarray, residues 44-93, 635 nm fluorescence, primary screen (AID 1108).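 Also: E7 fragment applied at 1 µg/mL in TBST for 1 h at 4 C; score combines spot fluorescence with its signal to noise ratio.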 Conditions: fluorescence 635 nm, higher = more signal.
Test [2] in a line: hepatitis C replication reporter changes, two-sided – Huh7 cells, luciferase reporter, HCV replication inhibitor project, primary screen (AID 1109).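 Also: huh7 hepatoma cells harbouring a luciferase neomycin HCV replicon reporter; luciferase luminescence as measure of HCV replicon replication; test concentration not given here.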 Conditions: Huh7 HCV replicon luciferase reporter, 48 h; higher = more signal. A general note: In a reporter assay the amount or activity of a reporter protein is the signal.
The target of test [3] is Left-right determination factor 2 (Homo sapiens) (UniProt O00292). The test is described as follows: small molecules binding LEFTY2 protein – biochemical, small-molecule microarray, 635 nm fluorescence scan, primary screen (AID 1110). Conditions: higher = more signal.
Test [4] addresses Calmodulin-1 (Homo sapiens) (UniProt P0DP23). The test is described as follows: small molecules binding calmodulin-1 with EGTA – biochemical, small-molecule microarray, Cy5-labelled CALM1, profiling panel (AID 1111).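 Also: labelled calmodulin applied in Tris saline Tween buffer holding calcium plus EGTA and DTT.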 The settings on record: Cy5-CALM1 binding fluorescence, higher = more signal.
Test [5] shares this target. The experiment in a line: small molecules binding Ca-loaded calmodulin-1 – biochemical, small-molecule microarray, Cy5-labelled CALM1, plus calcium, artefact control for SMM control-protein annotation, profiling panel (AID 1112).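 Also: score merges spot fluorescence with signal to noise from triplicate slides.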 Conditions: Cy5-CALM1 binding fluorescence, higher = more signal.
Test [6] in a line: probe aWnt5a binding to arrayed compounds – biochemical, biotinylated probe, 635/667 nm fluorescence, primary screen (AID 1113).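 Also: score merges 667 nm fluorescence intensity with signal-to-noise per printed feature.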 Conditions: small-molecule microarray, higher = more signal.
Test [7] in a line: probe aShh binding to arrayed compounds – biochemical, biotinylated probe, 635/667 nm fluorescence, primary screen (AID 1114).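 Also: probe is biotin-labelled aShh protein from a stem cell growth factor screen; measures binding of labelled protein to compounds printed on the slide; score merges feature fluorescence at 667 nm with signal-to-noise.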 Conditions: small-molecule microarray, higher = more signal.
A short description of test [8]: probe aNog binding to arrayed compounds – biochemical, biotinylated probe, 635/667 nm fluorescence, primary screen (AID 1115).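 Also: probe is biotinylated aNog protein used at 0.15 µg/mL for 1 h at 4 C; z-score combines 667 nm fluorescence of each spot with its signal to noise.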 Conditions: small-molecule microarray, higher = more signal.
For test [9], the target named is Torsin-1A-interacting protein 1 (Homo sapiens) (UniProt Q5JTV8). The test is described as follows: compound microarray binding of lysate hLAP1 – cell lysate, small-molecule microarray, COS7 lysate, 635/667 nm fluorescence, primary screen (AID 1116). The settings on record: 635 nm fluorescence, higher = more signal.
Test [10] deals with Alpha-bungarotoxin (Bungarus multicinctus) (UniProt P60615). The experiment in a line: compounds binding labelled alpha-BTX control protein – biochemical, small-molecule microarray, Alexa647 label, 635/667 nm fluorescence, artefact control for SMM control protein annotation, profiling panel (AID 1117). The settings on record: alpha-BTX-A647 binding fluorescence, higher = more signal.

A further test addresses Albumin (Bos taurus) (UniProt P02769). The test is described as follows: compounds binding labelled BSA control protein – biochemical, small-molecule microarray, Alexa647 label, 635/667 nm fluorescence, artefact control for SMM control protein annotation, profiling panel (AID 1118).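 Also: score merges 667 nm emission intensity and signal-to-noise per printed compound spot.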 The settings on record: BSA-A647 binding, fluorescence 635 nm, higher = more signal.
Test [11] is described as follows: probe aXIP binding to arrayed compounds – biochemical, NeuroSMM set, 635/667 nm fluorescence, primary screen (AID 1119).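 Also: probe is the protein aXip251-270 applied at 1 µg/mL to compound-printed slides; binding of probe to printed compounds measured as 667 nm fluorescence plus signal to noise.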 The settings on record: small-molecule microarray, higher = more signal, called active from +8 up or from −8 down.
Test [12] in a line: probe aNOTCH3 binding on compound microarray – biochemical, small-molecule microarray, 635/667 nm fluorescence, primary screen (AID 1120).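 Also: probe is a biotin-tagged antibody raised against NOTCH3 rather than NOTCH3 protein; score merges spot fluorescence near 667 nm with spot signal to noise.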 The settings on record: higher = more signal.
Test [13] can be described thus: probe aNOTCH2 binding on compound microarray – biochemical, small-molecule microarray, 635/667 nm fluorescence, primary screen (AID 1121).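 Also: score merges feature fluorescence read at 667 nm with its signal to noise.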 The settings on record: higher = more signal.
In test [14] the target is Carbonic anhydrase 2 (Homo sapiens) (UniProt P00918). The test is described as follows: compounds binding carbonic anhydrase 2 – biochemical, small-molecule microarray, Alexa647-labelled CAII, profiling panel (AID 1122). The settings on record: CAII-A647 binding fluorescence, higher = more signal.
Test [15] in a line: COS7 lysate on small-molecule microarray, probe aHis, 635 nm (AID 1123).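 Also: z-score combines 667nm fluorescence intensity with signal-to-noise per printed compound spot.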 The settings on record: COS7 cell lysate, fluorescence, higher = more signal.
Test [16] is described as follows: probe aLAP1 signal on lysate-treated microarray – cell lysate, small-molecule microarray, COS7 lysate, primary screen (AID 1124).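 Also: lysate comes from COS7 cells expressing LAP1 and is applied at 0.3 µg/mL; score merges spot fluorescence near 667 nm with signal-to-noise over triplicate slides.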 Conditions: probe aLAP1, fluorescence, higher = more signal.
The test system of the next test is Sam68 (KHDRBS1). The test is described as follows: compounds binding KHDRBS1 protein – biochemical, small-molecule microarray, 635 nm fluorescence, primary screen (AID 1125).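 Also: score merges 667 nm channel intensity with signal to noise over triplicate slides.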 The settings on record: higher = more signal.
Test [17] concerns Chordin-like protein 2 (CHRDL2). The test is described as follows: compounds binding chordin-like 2 – biochemical, small-molecule microarray, 635 nm fluorescence, primary screen (AID 1126).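 Also: printed compound slides probed with Chrdl2 protein at 4 µg/mL for 1 h at 4 C; score merges 667 nm emission intensity with signal to noise over three replicate slides.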 Conditions: fluorescence 635 nm, higher = more signal.
Test [18] concerns the target Concanavalin-A (Canavalia ensiformis) (UniProt P02866). The test is described as follows: compounds binding concanavalin A lectin – biochemical, small-molecule microarray, Alexa647 label, 635 nm, artefact control for SMM control protein annotation, primary screen (AID 1127).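 Also: z combines 667 nm emission intensity with signal-to-noise across three replicate slides.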 The settings on record: ConA-A647 binding fluorescence, higher = more signal.

Left-right determination factor 2 (Homo sapiens), sequence (O00292 whole entry, looked up): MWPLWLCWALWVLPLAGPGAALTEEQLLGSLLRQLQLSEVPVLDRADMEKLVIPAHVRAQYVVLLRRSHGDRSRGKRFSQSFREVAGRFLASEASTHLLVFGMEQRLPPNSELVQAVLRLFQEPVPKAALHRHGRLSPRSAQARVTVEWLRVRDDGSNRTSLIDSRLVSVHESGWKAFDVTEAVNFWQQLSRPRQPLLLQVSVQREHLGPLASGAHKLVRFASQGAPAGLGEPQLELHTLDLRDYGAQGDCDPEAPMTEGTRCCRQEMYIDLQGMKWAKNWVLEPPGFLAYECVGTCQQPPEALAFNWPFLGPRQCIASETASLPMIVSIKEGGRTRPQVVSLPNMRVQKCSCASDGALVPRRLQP
Torsin-1A-interacting protein 1 (Homo sapiens), sequence (Q5JTV8 whole entry, looked up): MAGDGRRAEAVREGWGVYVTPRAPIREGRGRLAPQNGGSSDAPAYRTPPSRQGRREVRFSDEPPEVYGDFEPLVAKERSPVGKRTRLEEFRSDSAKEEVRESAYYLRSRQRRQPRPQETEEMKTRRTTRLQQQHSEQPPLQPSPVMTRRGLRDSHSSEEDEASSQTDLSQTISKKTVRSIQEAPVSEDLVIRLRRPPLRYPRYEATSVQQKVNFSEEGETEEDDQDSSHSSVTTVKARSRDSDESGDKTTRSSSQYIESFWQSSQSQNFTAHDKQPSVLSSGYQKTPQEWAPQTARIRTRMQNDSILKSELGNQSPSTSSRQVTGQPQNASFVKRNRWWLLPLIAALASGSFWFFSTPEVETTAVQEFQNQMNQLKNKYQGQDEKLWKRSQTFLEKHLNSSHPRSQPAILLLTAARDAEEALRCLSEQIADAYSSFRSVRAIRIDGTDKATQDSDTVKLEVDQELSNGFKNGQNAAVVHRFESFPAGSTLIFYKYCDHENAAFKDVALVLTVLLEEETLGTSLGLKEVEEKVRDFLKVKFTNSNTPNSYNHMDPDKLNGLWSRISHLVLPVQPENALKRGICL
Alpha-bungarotoxin (Bungarus multicinctus), sequence (P60615 whole entry, looked up): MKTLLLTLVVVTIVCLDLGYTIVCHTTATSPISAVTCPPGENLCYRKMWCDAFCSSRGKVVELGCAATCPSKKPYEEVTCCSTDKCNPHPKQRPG
Albumin (Bos taurus), sequence (P02769 whole entry, looked up): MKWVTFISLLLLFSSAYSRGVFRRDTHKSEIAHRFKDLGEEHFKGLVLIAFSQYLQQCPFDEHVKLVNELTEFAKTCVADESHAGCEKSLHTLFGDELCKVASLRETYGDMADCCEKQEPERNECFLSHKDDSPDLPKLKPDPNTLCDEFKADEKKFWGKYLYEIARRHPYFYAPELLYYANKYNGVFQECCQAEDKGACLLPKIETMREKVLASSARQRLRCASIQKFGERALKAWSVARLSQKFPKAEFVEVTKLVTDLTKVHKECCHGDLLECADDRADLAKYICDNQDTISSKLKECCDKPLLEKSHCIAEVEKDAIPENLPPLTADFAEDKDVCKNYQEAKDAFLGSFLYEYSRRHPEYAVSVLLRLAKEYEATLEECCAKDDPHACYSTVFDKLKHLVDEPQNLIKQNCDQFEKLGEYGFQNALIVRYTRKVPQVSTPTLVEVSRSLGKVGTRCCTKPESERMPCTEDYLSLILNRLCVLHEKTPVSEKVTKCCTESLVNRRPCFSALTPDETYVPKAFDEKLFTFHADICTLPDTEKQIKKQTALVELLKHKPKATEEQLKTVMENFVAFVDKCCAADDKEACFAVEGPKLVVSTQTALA
Concanavalin-A (Canavalia ensiformis), sequence (P02866 whole entry, looked up): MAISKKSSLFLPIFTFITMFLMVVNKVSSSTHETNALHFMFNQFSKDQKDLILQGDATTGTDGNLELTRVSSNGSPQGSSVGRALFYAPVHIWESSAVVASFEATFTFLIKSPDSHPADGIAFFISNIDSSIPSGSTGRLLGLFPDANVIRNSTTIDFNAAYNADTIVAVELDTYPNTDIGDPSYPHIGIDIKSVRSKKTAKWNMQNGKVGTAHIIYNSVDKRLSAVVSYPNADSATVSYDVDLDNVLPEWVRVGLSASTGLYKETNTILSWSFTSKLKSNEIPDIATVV

For the molecule `O=C1C[C@@H](O)[C@@H](O)[C@@H]2[C@@H]3C(=O)N(C4CCCCC4)C(=O)[C@@H]3CC[C@@H]12`, the composite z-score in test [1] was 0.242; in [3] it was 0.697; in test [4], -0.0958; in test [5], -0.397; in test [6] it was -0.177; in test [7], 0.0898. In addition, the composite z-score is -0.104 in [8]; 0.462 in [9]; 0.882 in test [10]; 0.337 with Albumin (Bos taurus); -0.104 in test [12]; -0.198 in test [13]. In addition, the composite z-score in [14] was 0.167; in test [15], 0.798; in test [16], -0.244; with Sam68 (KHDRBS1), 0.546; in test [17], 0.36; in test [18] it was 0.448. This molecule also yielded a z-score in test [2] of -0.331. In addition, the composite Z-score in [11] is -0.228 (inactive).

Consider `COCC#Cc1ccc([C@@H]2N[C@H](C(=O)O)CC[C@H]2C)cc1`, for which the composite z-score in test [1] was -0.216; in test [3] it was 0.794; in [4], -0.292; in [5], 0; in test [6] it was -0.224; in test [7] it was -0.117. For the same molecule, the composite z-score is -0.186 in [8]; -0.416 in test [9]; 0.0645 in test [10]; -0.202 with Albumin (Bos taurus); -0.0605 in test [12]; -0.144 in test [13]. In addition, the composite z-score is -0.148 in [14]; -0.336 in [15]; -0.384 in test [16]; -0.377 with Sam68 (KHDRBS1); 0.305 in test [17]; -0.691 in [18]. Moreover, the z-score in [2] stood at 0.958. In test [11], the composite Z-score is -0.165 (inactive).

In the case of `CCOC(=O)[C@H](Cc1ccccc1)NC(=O)CCC1CC(OC(=O)NCc2ccc3c(c2)OCO3)CC2(CCCC(COC(=O)NCCOC)O2)O1` (stereo not given in full), the composite z-score in test [1] is 1.36; in [3], 0.545; in [4] it was 0.353; in test [5], -0.194; in test [6], -0.124; in [7] it was -0.153. In addition, the composite z-score in test [8] was -0.0524; in test [9], 0.609; in [10], 0.591; with Albumin (Bos taurus) it was -0.756; in test [12], 0.163; in test [13], -0.0785. Besides, the composite z-score in test [14] was 0.134; in test [15], 0.577; in test [16] it was -0.172; with Sam68 (KHDRBS1) it was 1.3; in test [17] it was 0.379; in test [18], 1.06. The same molecule showed a z-score in test [2] of -1.08. Further, the composite Z-score in test [11] is 0.0786 (inactive).

In the case of `CCOC(=O)[C@H](Cc1ccccc1)NC(=O)CCC1CC(OC(=O)NCc2ccc3c(c2)OCO3)CC2(CCCC(COC(=O)NCCc3ccc(Cl)cc3)O2)O1` (stereo not given in full), the composite z-score in test [1] was 1.14; in test [3], 0.619; in test [4], 0.534; in test [5], -0.397; in test [6], -0.124; in test [7] it was 0.0756. Moreover, the composite z-score in test [8] is 0.0308; in test [9] it was -0.0764; in test [10], 0.337; with Albumin (Bos taurus), 0.581; in test [12], 0.0591; in test [13] it was -0.125. Moreover, the composite z-score in test [14] amounted to 0.151; in test [15], 0.454; in test [16] it was 0.0158; in the test on Sam68 (KHDRBS1), 1.3; in test [17], 0.43; in test [18] it was 0.814. Also, the z-score in test [2] is 0.615. For the same molecule, the composite Z-score in test [11] is 0.264 (inactive).

Consider `O=C(NN=C1C[C@@H](O)[C@@H](O)[C@@H]2[C@@H]3C(=O)N(Cc4ccc5c(c4)OCO5)C(=O)[C@@H]3CC[C@@H]12)OCc1ccccc1`, for which the composite z-score in test [1] was -0.189; in [3], 0.0764; in test [4], -0.114; in test [5] it was -0.103; in [6], -0.176; in test [7] it was 0.227. For the same molecule, the composite z-score was -0.0498 in test [8]; 0.739 in test [9]; 0.26 in [10]; 0.544 with Albumin (Bos taurus); -0.0377 in test [12]; -0.0817 in [13]. Also, the composite z-score in [14] was -0.141; in test [15], -0.357; in test [16], 0.0507; in the test with Sam68 (KHDRBS1) it was -0.449; in test [17], -0.0473; in test [18], -0.0653. In test [2], this molecule registered a z-score of -1.39. Moreover, the composite Z-score in test [11] is 0.536 (inactive).

`C[C@H]1C=CCC(=O)OC[C@H](C)C(=O)N2CCC[C@H]2C(=O)OC1`: the composite z-score in test [1] is -2.34; in test [3] it was 1.62; in test [4] it was -0.774; in [5], -1.82; in test [6], -0.174; in [7], -0.0709. In addition, the composite z-score in [8] was -0.137; in test [9], 1.71; in test [10], -0.477; with Albumin (Bos taurus), -0.68; in test [12] it was -0.161; in [13] it was -0.115. For the same molecule, the composite z-score in [14] was -0.656; in test [15] it was -0.802; in test [16], 0.374; in the test on Sam68 (KHDRBS1), -0.374; in test [17], 1.62; in test [18], -0.35. This molecule also yielded a z-score in test [2] of -0.971. For the same molecule, the composite Z-score in [11] is 0.472 (inactive).
